Experimental data taken from PubChem BioAssay AID1851 (National Center for Advancing Translational Sciences (NCATS), 2009).
Out of some 16,000 compounds screened, about 2,600 (16%) were called active. Not shown: some 20% with an inconclusive outcome. The call rests on the fitted dose curve; in most records, active means well fitted curve in the direction sought with a large enough effect; inconclusive means small, poorly fitted or top-dose-only effect, or effect the other way; inactive means no such curve, though single readings can be large or run the other way. Not all results are given here.

Target: Cytochrome P450 2D6 (Homo sapiens) (UniProt P10635)
Sequence (P10635 whole entry, looked up): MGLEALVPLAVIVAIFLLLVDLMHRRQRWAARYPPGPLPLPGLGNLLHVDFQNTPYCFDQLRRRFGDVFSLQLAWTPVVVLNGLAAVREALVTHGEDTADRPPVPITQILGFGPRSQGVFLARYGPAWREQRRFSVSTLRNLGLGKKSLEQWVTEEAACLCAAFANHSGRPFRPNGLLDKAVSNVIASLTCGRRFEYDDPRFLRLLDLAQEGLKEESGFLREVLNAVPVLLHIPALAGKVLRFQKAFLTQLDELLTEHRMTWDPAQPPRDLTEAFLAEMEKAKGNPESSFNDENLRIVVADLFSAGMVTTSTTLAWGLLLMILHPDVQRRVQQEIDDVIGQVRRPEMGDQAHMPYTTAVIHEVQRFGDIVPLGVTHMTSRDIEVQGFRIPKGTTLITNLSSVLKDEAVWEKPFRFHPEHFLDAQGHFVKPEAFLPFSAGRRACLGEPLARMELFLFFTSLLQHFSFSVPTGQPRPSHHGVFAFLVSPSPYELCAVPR
Experiment: Cytochrome panel assay with activity outcomes
Settings: recombinant CYP, pro-luciferin dealkylation, luminescence, p450-cyp2d6; series mostly up to 57.1 µM; activity, negative = inhibition: at the top concentration
On the % scale 0 is the no-effect control and ±100 the full control effect.

activity, negative = inhibition, inactive:
O=C1c2ccccc2C2=Nc3ccccc3SC(c3ccccc3F)C12 (stereo not given) -29.3%, COc1ccc(NC(=O)N2CC3(CCN(C(=O)c4c(C)noc4C)CC3)C2)cc1 -3.71%, COC(=O)c1cc(OC)c(OC)cc1NC(=O)CSc1ccccc1 4.67%, O=C(O)c1ccccc1C(=O)NNc1ccc(F)cc1 8.55%, CCOC(=O)c1sc(NC(=O)CCCCCN2C(=O)c3cccc4cccc(c34)C2=O)nc1C -17.5%, CC(C)CC1NC(=S)N(C2CCCCC2)C1=O (stereo not given) 4.01%, CCC(=O)Nc1cccc(NC(=O)c2cccc([N+](=O)[O-])c2)c1 -8.59%, CC(=O)CC(=O)Nc1ccc2ccccc2c1 15.5% [at 11.4 µM], CC(C)(C)c1ccc(S(=O)(=O)/C=C\C#N)cc1 -5.04%, O=C(O)[C@@H]1CCCN1Cc1cc2ccccc2c2ccccc12 10.3% [at 11.4 µM], O=C(CN1CCCCC1)Nc1nnc(-c2ccc([N+](=O)[O-])cc2)s1 -8.29%, COC(=O)CC1C(=O)NCCN1C(=O)Nc1ccc(Cl)cc1 (stereo not given) 4.56%, Cn1c(/C=N/NC(=O)c2ccccc2Br)nc2ccccc21 -16.1%, Cc1c(C(=O)O)nc(/C=C\C(=O)O)[nH]c1=O 6.81% [at 11.4 µM], O=S1(=O)OC(c2ccc(O)cc2)(c2ccc(O)cc2)c2ccccc21 12.2% [at 11.4 µM], N#C[C@H]1CN[C@H](N)N[C@@H]1N 8.31% [at 11.4 µM], C#CCCCO/N=C1/C[C@@H](O)[C@@H](O)[C@@H]2[C@@H]3C(=O)N(Cc4ccccc4)C(=O)[C@H]3CC[C@@H]12 19.7% [at 11.4 µM], CC(C)CNS(=O)(=O)c1cc(C(=O)N2CC(C)OC(C)C2)c(Cl)cc1Cl (stereo not given) -5.68%, Cc1ccc(C2=Nc3ccccc3S[C@@H](c3cccc([N+](=O)[O-])c3)C2)cc1 4.11% [at 11.4 µM], CC1=CC=CN2CC(O)CN=C12 (stereo not given) -7.33%, O=C(/C=C/c1ccc(Cl)cc1)NCCSc1ccccc1 -28.5%, O=c1ccc(-c2ccccc2)n[nH]1 2.58% [at 11.4 µM], CCn1c2ccccc2c2cc(/C=N/n3cn[nH]c3=S)ccc21 -7.55%, Cc1cc(C)c2[nH]c(=O)c(CN(Cc3ccco3)C(=O)c3cccs3)cc2c1 -0.89%, O=C(Nc1ccccc1)N1CC2(CCN(C(=O)c3cnccn3)CC2)C1 -6.12%, COC(=O)[C@H](CCSC)NC(=O)C/C=C\[C@@H](C)CO 4.64% [at 11.4 µM], Nc1ccc(S(=O)(=O)Nc2nccs2)cc1 5.42% [at 25.6 µM], Cn1c(=O)n(CC#N)c2ccccc21 2.65%, CN(Cc1ccccc1)c1nc(-c2ccc([N+](=O)[O-])cc2)nc2ccccc12 -3.33%, O=C(COc1ccccc1Cl)NC(=S)Nc1cccc(NC(=O)c2ccccc2Cl)c1 14.4%, C[C@]12C=CC(=O)C=C1CC[C@@H]1[C@H]3C[C@@H](O)[C@](O)(C(=O)CO)[C@@]3(C)C[C@H](O)[C@]12F 4.42% [at 25.6 µM], c1ccc(-c2csc(Nc3nc(N4CCOCC4)nc(N4CCOCC4)n3)n2)cc1 12.3%, Cc1ccc(NC(=O)/C(=C/c2cccc([N+](=O)[O-])c2)NC(=O)C2CCCCC2)c(C)c1 -22.1%, O=C(Cc1ccccc1)N/N=C/c1ccccc1OCc1ccc(Cl)cc1 -27.7%, O=C(O)c1nnsc1-c1ccc(-c2snnc2C(=O)O)cc1 -3.33% [at 11.4 µM], CN1CCN(Cc2nc3cccc4c3c([n+]2[O-])-c2ccccc2-4)CC1 -3.37% [at 11.4 µM], Cc1nc2ncnn2c(C)c1CCC(=O)NC(C)c1ccc2c(c1)OCCO2 (stereo not given) 0.727%, Cc1nn(C)cc1CNC(=O)CCC(=O)O -3.76%, CS(=O)(=O)Nc1cccc(-c2nc(NCCN3CCOCC3)c3ccccc3n2)c1 -16.5%, Cc1ccc(-n2nnnc2Sc2nc([N+](=O)[O-])nn2C)cc1C -18.4%, COc1ccc(-n2c(=O)c(-c3cc(F)cc(F)c3)nc3cnc(N4CCNCC4)nc32)cc1 9.29%, Cc1ccc(S(=O)(=O)N[C@H](CN)C(=O)O)cc1 3.02% [at 11.4 µM], Cc1ccc(NC(=O)Nc2nc(-c3ccc(C)s3)cs2)cc1 -3.69%, O=C1Nc2cc(Cl)c(Cl)cc2N(O)N1c1ccc(Cl)c(Cl)c1 22.5%, O=C(Nc1ccc(Cl)cc1)c1cnc(-c2ccccc2)nc1-c1ccccc1 14.6%, CCc1ccc(-c2csc(NC(=O)C3CCCO3)c2C(=O)OC(C)C)cc1 (stereo not given) -13.9%, COc1ccccc1/C=N/NC(=Nc1ccc(C)cc1)c1nc2ccccc2s1 3.23%, NC(=O)Cn1c(=O)n(Cc2ccco2)c(=O)c2c3c(sc21)CCCCC3 -14.5%, CC1=C[N+](=O)c2ccccc2[N+]1=O 22.3% [at 11.4 µM], O=C(COc1ccc2ccccc2c1Br)NNC(=O)Nc1ccccc1 30.8%, C[C@H](C[C@H](N)C(=O)O)C(=O)O 12.6%, O=C(COc1ccccc1-c1ccccc1)N/N=C/c1cccc2ccccc12 -20.7%, O=C(O)C[C@@H](C(=O)O)C1c2ccccc2-c2ccccc21 6.65% [at 11.4 µM], Cn1cnc([N+](=O)[O-])c1Sc1nc(N)nc2c1ncn2[C@H]1C[C@H](O)[C@@H](CO)O1 4.56% [at 11.4 µM], O=C(C1=C(O)C(=O)N(Cc2ccco2)C1c1ccccc1)c1cccs1 (stereo not given) -5.75%, CCOC(=O)N/N=C1/C[C@@H](O)[C@@H](O)[C@@H]2[C@@H]3C(=O)N(C(C)(C)C)C(=O)[C@H]3CC[C@@H]12 -10.6% [at 11.4 µM], Cc1ccc(-c2noc(CN3CCN(C(c4ccccc4)c4ccccc4)CC3)n2)cc1 22.1%, Cc1ccc(S(=O)(=O)O[C@@H]2[C@H]([C@@H]3COC(C)(C)O3)O[C@H]3OC(C)(C)O[C@@H]32)cc1 5.58% [at 11.4 µM], Cn1c(=O)c(-c2ccc(Cl)cc2)nc2cnc(Nc3ccccc3)nc21 -3.12%, COc1ncc2nc(CCc3ccccc3)c(=O)n(-c3ccccc3)c2n1 -10.4%, O=C1C2C3c4ccccc4C(c4ccccc43)C2C(=O)N1c1nc(-c2ccccc2)cs1 (stereo not given) 15%, Cc1ccccc1Cn1nc(C)c(NC(=O)c2sc3ccccc3c2Cl)c1C -32.5%, CCOC(=O)C1=C(C)NC2=C(C(=O)C(C(=O)OCC)C(c3ccc(OC)cc3)C2)C1c1ccccn1 (stereo not given) -8.45%, C/C(CC(=O)NC1CCCC1)=N\NC(=O)Cc1cccs1 10.6%, COc1cccc(-c2cc(C(=O)N/N=C/c3ccc(OC)c(COC(C)=O)c3)c3ccccc3n2)c1 32%, O=c1c(-c2ccc(Cl)cc2)nc2cncnc2n1Cc1ccccc1Cl -1.46%, CC(C)C(=O)N[C@H]1CCCN1C(=O)/C=C\c1ccccc1 -5.27% [at 11.4 µM], CCN(CC)c1ccc(N2C(=O)/C(=C/c3cccnc3)SC2=S)cc1 20.9%, O=C(c1cn(-c2ccccc2)nc1-c1cccs1)N1CCOCC1 -11.1%, CCOC(=O)c1cc(CC)sc1NC(=O)C(c1ccccc1)c1ccccc1 -0.533%, Nc1c(OCC(=O)O)ccc2cc(S(=O)(=O)O)ccc12 -4.66% [at 11.4 µM], COc1ccc(C=Nc2c(O)ccc3ccccc23)cc1OC -7.34% [at 11.4 µM], CC(C)/C(=N/[N+](C)(C)C)c1ccccc1 6.75% [at 11.4 µM], COCCn1c(=O)c(-c2cc(F)cc(F)c2)nc2cnc(N(C)C)nc21 11.4%, C=CCN(CC=C)C(=S)Nc1ccccc1 -8.91%

AC50, active:
O=C(Nc1ccnc(-c2cccnc2)n1)c1cccc(Cl)c1Cl 2.24 µM, c1ccc(CNc2ccnc(-c3cccnc3)n2)cc1 1.26 µM, Cc1ccccc1-c1nccc(NCc2cccnc2)n1 20 µM, Cc1cccc(CNc2ccnc(-c3cccnc3)n2)c1 0.631 µM, Cn1c(=O)c2cc(S(=O)(=O)NCCC(=O)NCCc3ccc(Cl)cc3)ccc2n(C)c1=O 15.8 µM, c1ccc(CSCCc2ccncc2)cc1 1.26 µM, Clc1ccc(CSCCc2ccncc2)cc1Cl 0.316 µM, c1ccc2c(CSCCc3ccncc3)cccc2c1 0.398 µM, COc1cccc(-c2cncnc2NCCc2c[nH]c3ccc(OC)cc23)c1 2.51 µM, COc1ccc2[nH]cc(CCNc3ncncc3-c3cccnc3)c2c1 12.6 µM, COc1ccc2[nH]cc(CCNc3ncncc3-c3cccc(NS(C)(=O)=O)c3)c2c1 3.16 µM, CC[N+](C)(CC)CCC[n+]1c(-c2ccccc2)c2cc(N)ccc2c2ccc(N)cc21 6.31 µM, Cc1ccccc1/C=C\C1=NCCN1 25.1 µM, CN(C)Cc1ccccc1-c1nccc(N(C)C)n1 1 µM, CC(C)N=c1cc2n(-c3ccc(Cl)cc3)c3ccccc3nc-2cc1Nc1ccc(Cl)cc1 2.51 µM, COc1cccc(C2=NOC(C(=O)Nc3cccnc3)C2)c1 (stereo not given) 11.2 µM, Cc1ccc(SCCNC(=S)Nc2ccc(C)c(C)c2)cc1 4.47 µM, C[C@H](NC[C@H](O)CP(=O)(O)Cc1ccccc1)c1ccc(Cl)c(Cl)c1 0.0501 µM, C/C(=N/O)c1ccc2cc(Br)c3ccccc3c2c1 0.0251 µM, CCC(CC)C(=O)Nc1ccc(C)c(O)c1 17.8 µM, COc1ccc(C(=O)N/N=C2/SCC(=O)N2Cc2ccc3c(c2)OCO3)cc1OC 15.8 µM, COC(=O)c1ccccc1NC(=O)c1ccc(F)cc1 5.01 µM, CC(C(=O)NC1CCCC1)N(C(=O)c1snc(C(N)=O)c1N)c1ccc2c(c1)OCCO2 (stereo not given) 14.1 µM, CCC1(C)Cc2c(sc3nnn(CC(=O)Nc4cccc5ccccc45)c(=O)c23)CO1 (stereo not given) 15.8 µM, Clc1cc2c(c(CSC3=NCN(CC4CC4)CN3)c1)OCOC2 0.2 µM
